The text below walks through data of PubChem BioAssay (Tox21).

“And” between values parts separate entries of the source, which are not always exact repeats. Equal values may be shown once. Results filed as inconclusive are left out. Some structures have more than one record in an assay (separate samples or runs), and their calls can disagree. The source made the active and inactive calls. Unless noted, calls come from the whole dose curve; as a rule, active = well fitted curve in the direction sought with a large enough effect in the repeat runs; inconclusive = weak or mixed curves; inactive = no such curve, though single readings can be large; an effect the other way counts as inactive or inconclusive.

Experiment [1] deals with Androgen receptor (Homo sapiens) (UniProt P10275). The experiment can be described thus: qHTS assay to identify small molecule antagonists of the androgen receptor (AR) signaling pathway using the MDA cell line in the presence of 0.5 nM R1881 (AID 1259243). Note: nearly all actives have a fitted effect of over 50% in size. Note: potency is the fitted concentration of half-maximal effect. The procedure, abridged: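 With R1881 held at 0.5 nM (final), compound effects on MMTV-luciferase expression in MDA-kb2 cells were scored by luminescence after a 16 hr, 37C incubation.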
Androgen receptor (Homo sapiens), sequence (P10275 whole entry, looked up): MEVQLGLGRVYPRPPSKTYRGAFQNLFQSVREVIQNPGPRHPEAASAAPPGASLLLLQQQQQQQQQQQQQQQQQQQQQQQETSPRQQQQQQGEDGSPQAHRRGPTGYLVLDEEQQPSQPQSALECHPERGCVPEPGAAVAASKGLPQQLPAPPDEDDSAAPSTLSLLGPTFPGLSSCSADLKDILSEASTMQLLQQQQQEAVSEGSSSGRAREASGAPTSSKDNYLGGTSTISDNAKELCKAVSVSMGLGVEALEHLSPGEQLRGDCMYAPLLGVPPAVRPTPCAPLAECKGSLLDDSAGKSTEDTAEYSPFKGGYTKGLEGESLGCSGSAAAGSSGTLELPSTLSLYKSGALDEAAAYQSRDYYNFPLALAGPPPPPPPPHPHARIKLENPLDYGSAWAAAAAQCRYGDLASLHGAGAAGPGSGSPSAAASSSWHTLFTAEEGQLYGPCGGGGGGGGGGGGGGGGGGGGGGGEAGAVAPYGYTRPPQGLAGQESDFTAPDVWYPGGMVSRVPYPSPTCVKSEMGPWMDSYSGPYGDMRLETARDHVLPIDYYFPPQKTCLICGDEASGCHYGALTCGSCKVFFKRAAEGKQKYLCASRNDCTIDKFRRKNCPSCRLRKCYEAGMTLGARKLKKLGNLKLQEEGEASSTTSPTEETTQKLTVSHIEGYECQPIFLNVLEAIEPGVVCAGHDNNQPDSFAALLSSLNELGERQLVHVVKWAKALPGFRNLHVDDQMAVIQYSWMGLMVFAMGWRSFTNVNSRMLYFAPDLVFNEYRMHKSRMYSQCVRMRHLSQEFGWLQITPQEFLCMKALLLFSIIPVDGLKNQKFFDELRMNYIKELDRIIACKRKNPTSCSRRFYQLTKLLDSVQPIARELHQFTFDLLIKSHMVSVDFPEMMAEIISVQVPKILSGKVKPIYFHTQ
(In general: qHTS replaces the single test concentration by a dilution series.)

Experiment [2] deals with Estrogen receptor (Homo sapiens) (UniProt P03372). The experiment can be described thus: qHTS assay to identify small molecule antagonists of the estrogen receptor alpha (ER-alpha) signaling pathway using the BG1 cell line in the presence of 0.1 nM 17-beta-estradiol (AID 1259244). Note: nearly all actives have a fitted effect of over 50% in size. Note: potency is the fitted concentration of half-maximal effect. The gist of the method:
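Compounds were tested against 0.1 nM (final) 17beta-estradiol in VM7Luc4E2 cells, which express full-length ER-alpha and an ERE-luciferase reporter; luminescence was recorded following 22 h exposure.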

A short description of experiment [3]: qHTS assay to identify small molecule HDAC inhibitors - cell viability counter screen (AID 1259365). Note: nearly all actives have a fitted effect of over 50% in size. Note: potency is the fitted concentration of half-maximal effect. The procedure, abridged:
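Cytotoxicity was gauged in wild-type HCT-116 cells after a brief 2hr treatment with DMSO-dissolved compounds at 37C and 5% CO2, using CellTiter-Glo luminescence developed for 30min at room temperature.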

Experiment [4] in a line: qHTS assay to identify small molecule antagonists of the sonic hedgehog signaling (Shh) pathway - cell viability counter screen (AID 1259367). Note: nearly all actives have a fitted effect of over 55% in size. Note: potency is the fitted concentration of half-maximal effect. The gist of the method: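 Cytotoxicity was assessed in parallel with Shh reporter activity by measuring live-cell protease fluorescence (CellTiter-Fluor) in NIH/3T3 cells stably carrying Gli1-Luc, treated with compound under conditioned medium stimulation for 23 hr plus 1 hr reagent incubation.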

Experiment [5] is described as follows: qHTS assay to identify small molecule agonists of the sonic hedgehog signaling (Shh) pathway (AID 1259368; calls by dose curve;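 note: NIH/3T3-derived 3T3Gli1-Luc cells carrying a stable Gli1-driven firefly luciferase reporter; series mostly up to about 92 µM; nearly all actives have a fitted effect of over 15% in size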). The procedure, abridged: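 Hedgehog pathway agonism scored by increased firefly luciferase luminescence in 3T3Gli1-Luc cells treated 24 hr at 37 C; detection used a 30 min room-temperature reagent incubation.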
Experiment [6] in a line: qHTS assay to identify small molecule antagonists of the sonic hedgehog signaling (Shh) pathway (AID 1259369; calls by dose curve; note: nearly all actives have a fitted effect of over 45% in size; note: potency is the fitted concentration of half-maximal effect). The procedure, abridged: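 NIH/3T3 stable Gli1-Luc clone, 2,000 cells/well, 4hr settle; cpd + conditioned medium 24hr; Luc reagent 30min RT; luminescence.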
Experiment [7] in a line: qHTS assay to identify small molecule agonists of the androgen receptor (AR) signaling pathway in the presence of an antagonist - cell viability counter screen (AID 1259379). Note: nearly all actives have a fitted effect of over 25% in size. Note: potency is the fitted concentration of half-maximal effect. The procedure, abridged: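 MDA-kb2 viability measured by CellTiter-Fluor fluorescence in the same wells as the luciferase signal; nilutamide 3.0uM final; 15-point compound titration; 16 hr at 37C.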

The nature of experiment [8]: qHTS assay to identify small molecule agonists of the estrogen receptor beta (ER-beta) signaling pathway - cell viability counter screen (AID 1259380). Note: nearly all actives have a fitted effect of over 30% in size. Note: potency is the fitted concentration of half-maximal effect. The procedure, abridged: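 Measured: luminescence from CellTiter-Glo after 30 min at room temperature, added to wells already read for the LiveBLAzer FRET reporter (2 hr substrate); ER-beta-UAS-bla HEK293T cells had 16 hr compound treatment at 37C, 5% CO2.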

The target in experiment [9] is Androgen receptor (Homo sapiens) (UniProt P10275). Put plainly: qHTS assay to identify small molecule agonists of the androgen receptor (AR) signaling pathway in the presence of an antagonist (AID 1259381; calls by dose curve; note: nearly all actives have a fitted effect of over 15% in size). The gist of the method:
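Luminescent ONE-Glo read, 30min at room temperature, follows 16hr compound exposure (15 concentrations) of MDA-kb2 cells at 37C, 0% CO2, with nilutamide added at 3.0uM final.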

Experiment [10] is described as follows: qHTS assay to identify small molecule antagonists of the estrogen receptor beta (ER-beta) signaling pathway - cell viability counter screen (AID 1259382). Note: nearly all actives have a fitted effect of over 55% in size. Note: potency is the fitted concentration of half-maximal effect. The procedure, abridged:
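Readout: luminescence, CellTiter-Glo, same wells as bla assay. System: ER-beta-UAS-bla GripTite HEK293T, 2% charcoal-stripped FBS. Exposure: compounds plus 1nM 17-beta-estradiol, 16 hr, 37C.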

Experiment [11] deals with Estrogen receptor (Homo sapiens) (UniProt P03372). Put plainly: qHTS assay to identify small molecule agonists of the estrogen receptor alpha (ER-alpha) signaling pathway in the presence of an antagonist (AID 1259383; calls by dose curve; note: top concentration of the series differs between compounds; nearly all actives have a fitted effect of over 15% in size). The gist of the method: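 Quantitative HTS confirmation: compounds titrated at 15 concentrations onto estrogen-deprived VM7Luc4E2 cells carrying a four-ERE luciferase construct, with ICI-182,780 present at 10.0nM final. Signal is luminescence after 22hr exposure.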
Estrogen receptor (Homo sapiens), sequence (P03372 whole entry, looked up): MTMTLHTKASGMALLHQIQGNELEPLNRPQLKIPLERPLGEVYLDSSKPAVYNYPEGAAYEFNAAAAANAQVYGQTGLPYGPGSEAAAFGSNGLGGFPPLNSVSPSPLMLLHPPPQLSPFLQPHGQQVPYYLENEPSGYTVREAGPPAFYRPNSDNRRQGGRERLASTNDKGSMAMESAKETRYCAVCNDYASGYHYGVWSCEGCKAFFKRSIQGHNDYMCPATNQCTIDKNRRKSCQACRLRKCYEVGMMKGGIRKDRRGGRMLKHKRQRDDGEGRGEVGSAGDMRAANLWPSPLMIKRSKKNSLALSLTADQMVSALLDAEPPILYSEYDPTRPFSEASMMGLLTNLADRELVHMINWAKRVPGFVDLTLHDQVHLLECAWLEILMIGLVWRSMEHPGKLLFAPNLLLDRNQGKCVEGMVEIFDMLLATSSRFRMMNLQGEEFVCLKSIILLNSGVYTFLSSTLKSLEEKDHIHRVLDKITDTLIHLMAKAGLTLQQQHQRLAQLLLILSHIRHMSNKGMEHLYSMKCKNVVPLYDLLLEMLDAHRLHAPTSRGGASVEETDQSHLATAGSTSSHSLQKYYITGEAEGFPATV

The nature of experiment [12]: qHTS assay to identify small molecule agonists or antagonists of the thyroid stimulating hormone receptor (TSHR) signaling pathway - wild type cell line counter screen (AID 1259384; calls by dose curve). The procedure, abridged:
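Wild-type HEK293 cells were plated 18 h at 37 C/5% CO2, pin-dosed with compound plus Ro20-1724 medium, held 30 min at room temperature, then given cAMP-d2 and anti-cAMP-cryptate; fluorescence was read after 1 h. Fifteen concentrations, triplicate.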

The target in experiment [13] is Thyrotropin receptor (Homo sapiens) (UniProt P16473). The experiment can be described thus: qHTS assay to identify small molecule antagonists of the thyroid stimulating hormone receptor (TSHR) signaling pathway (AID 1259385; calls by dose curve; note: nearly all actives have a fitted effect of over 20% in size; note: potency is the fitted concentration of half-maximal effect). The gist of the method:
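TSHR-HEK293 cells were plated and held 18 h at 37C/5% CO2, then given compound plus Ro20-1724 and stimulated with TSH at 1.5 ng/mL final. After 30 min at room temperature, cAMP was detected with cAMP-d2/anti-cAMP-cryptate (1 h) by fluorescence.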

Experiment [14] in a line: qHTS assay to identify small molecule agonists of the estrogen receptor alpha (ER-alpha) signaling pathway in the presence of an antagonist - cell viability counter screen (AID 1259386).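 Note: cells exposed to compounds for 22 h at 37 °C before the viability read; nearly all actives have a fitted effect of over 30% in size.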 Note: potency is the fitted concentration of half-maximal effect. The gist of the method:
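The test measures whether compounds kill ER-alpha reporter cells (VM7Luc4E2) under antagonist co-treatment (ICI-182,780, 10.0nM). Fluorescence from CellTiter-Fluor is read after a 22hr exposure.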

A short description of experiment [15]: qHTS assay to identify small molecule phospholipidosis (PLD) inducers (AID 1259344; active = well fitted curve in the direction sought with a large enough effect; an effect the other way counts as inactive or inconclusive). The procedure, abridged: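 Cells (HepG2, 900 per well) attach for 4 h, receive LipidTOX Red and compound together, incubate 24 h at 37 C, are fixed 30 min with paraformaldehyde/Hoechst, then imaged at one site per well.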
Experiment [16] in a line: qHTS assay to identify small molecule HDAC inhibitors (AID 1259364).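 Note: wild-type HCT-116 cells with endogenous class I/II HDAC activity; top concentration of the series differs between compounds; nearly all actives have a fitted effect of over 45% in size.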 The gist of the method: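 Screening used wild-type human colon HCT-116 cells incubated overnight, dosed with compounds for 2 hours, and assayed with a homogeneous luminogenic HDAC I/II reagent for 30 minutes at room temperature.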
Experiment [17] is described as follows: qHTS assay to identify small molecule agonists of the sonic hedgehog signaling (Shh) pathway - cell viability counter screen (AID 1259366). Note: nearly all actives have a fitted effect of over 50% in size. Note: potency is the fitted concentration of half-maximal effect. The gist of the method: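 Stable Gli1-Luc NIH/3T3 clone, 2,000 cells/well. Compound exposure 24hr at 37C. Read-out: CellTiter-Fluor fluorescence.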
Experiment [18] has as its target Progesterone receptor (Homo sapiens) (UniProt P06401). Put plainly: qHTS assay to identify small molecule agonists of the progesterone receptor (PR) signaling pathway (AID 1346784; calls by dose curve; note: nearly all actives have a fitted effect of over 30% in size). The gist of the method:
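The screen uses PR-UAS-bla HEK 293T cells in charcoal-stripped serum (2%). Compounds are applied for 16 hr at 37C after a 6 hr pre-incubation, and reporter activity is detected with a FRET beta-lactamase substrate after 2 hr at room temperature.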

Experiment [19] concerns the target Estrogen receptor beta (Homo sapiens) (UniProt Q92731). Put plainly: qHTS assay to identify small molecule agonists of the estrogen receptor beta (ER-beta) signaling pathway (AID 1259377; active = well fitted activation curve with a large enough effect in the signal ratio in the repeat runs, not every such curve was filed as active; the % refers to the signal ratio). The procedure, abridged:
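Measured by fluorescence intensity from a B/G FRET beta-lactamase substrate (2 h, room temperature) in ER-beta-UAS-bla HEK293T cells treated with DMSO-dissolved compounds for 16 hr at 37C and 5% CO2.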

Experiment [20] has the same target. Put plainly: qHTS assay to identify small molecule antagonists of the estrogen receptor beta (ER-beta) signaling pathway (AID 1259378; active = well fitted inhibition curve with a large enough effect in the signal ratio in the repeat runs, not every such curve was filed as active; the % refers to the signal ratio). The procedure, abridged:
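ER-beta-UAS-bla HEK293T (GripTite) cells in 2% charcoal-stripped FBS medium were preincubated 6 hr at 37C, dosed with compound, then stimulated with 1 nM E2 (final) for 16 hr; beta-lactamase reporter read by B/G FRET fluorescence after 2 hr substrate loading.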

Progesterone receptor (Homo sapiens), sequence (P06401 whole entry, looked up): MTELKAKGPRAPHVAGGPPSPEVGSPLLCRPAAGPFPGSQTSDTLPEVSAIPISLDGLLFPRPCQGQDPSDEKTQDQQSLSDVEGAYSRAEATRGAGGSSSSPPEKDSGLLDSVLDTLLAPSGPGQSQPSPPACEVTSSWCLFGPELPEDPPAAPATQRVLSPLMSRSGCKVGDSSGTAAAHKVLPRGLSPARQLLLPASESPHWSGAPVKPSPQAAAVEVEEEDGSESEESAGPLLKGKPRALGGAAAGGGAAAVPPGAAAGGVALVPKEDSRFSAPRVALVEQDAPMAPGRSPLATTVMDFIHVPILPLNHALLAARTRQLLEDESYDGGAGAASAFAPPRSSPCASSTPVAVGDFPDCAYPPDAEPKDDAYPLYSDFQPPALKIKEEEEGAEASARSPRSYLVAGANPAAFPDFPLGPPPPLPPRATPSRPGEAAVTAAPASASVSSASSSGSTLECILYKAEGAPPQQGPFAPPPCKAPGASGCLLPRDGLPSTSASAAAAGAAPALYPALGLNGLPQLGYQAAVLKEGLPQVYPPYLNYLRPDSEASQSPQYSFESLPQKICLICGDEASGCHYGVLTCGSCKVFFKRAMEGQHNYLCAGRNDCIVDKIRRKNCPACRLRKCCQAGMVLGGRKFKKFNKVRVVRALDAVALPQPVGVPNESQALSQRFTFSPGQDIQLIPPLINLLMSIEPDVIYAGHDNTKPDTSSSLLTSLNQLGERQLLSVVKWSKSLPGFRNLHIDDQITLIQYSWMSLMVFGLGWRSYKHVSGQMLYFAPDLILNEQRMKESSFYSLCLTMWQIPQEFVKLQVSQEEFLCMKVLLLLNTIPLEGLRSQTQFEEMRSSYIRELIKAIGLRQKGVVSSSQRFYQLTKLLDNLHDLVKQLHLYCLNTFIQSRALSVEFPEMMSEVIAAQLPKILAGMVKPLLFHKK
Thyrotropin receptor (Homo sapiens), sequence (P16473 whole entry, looked up): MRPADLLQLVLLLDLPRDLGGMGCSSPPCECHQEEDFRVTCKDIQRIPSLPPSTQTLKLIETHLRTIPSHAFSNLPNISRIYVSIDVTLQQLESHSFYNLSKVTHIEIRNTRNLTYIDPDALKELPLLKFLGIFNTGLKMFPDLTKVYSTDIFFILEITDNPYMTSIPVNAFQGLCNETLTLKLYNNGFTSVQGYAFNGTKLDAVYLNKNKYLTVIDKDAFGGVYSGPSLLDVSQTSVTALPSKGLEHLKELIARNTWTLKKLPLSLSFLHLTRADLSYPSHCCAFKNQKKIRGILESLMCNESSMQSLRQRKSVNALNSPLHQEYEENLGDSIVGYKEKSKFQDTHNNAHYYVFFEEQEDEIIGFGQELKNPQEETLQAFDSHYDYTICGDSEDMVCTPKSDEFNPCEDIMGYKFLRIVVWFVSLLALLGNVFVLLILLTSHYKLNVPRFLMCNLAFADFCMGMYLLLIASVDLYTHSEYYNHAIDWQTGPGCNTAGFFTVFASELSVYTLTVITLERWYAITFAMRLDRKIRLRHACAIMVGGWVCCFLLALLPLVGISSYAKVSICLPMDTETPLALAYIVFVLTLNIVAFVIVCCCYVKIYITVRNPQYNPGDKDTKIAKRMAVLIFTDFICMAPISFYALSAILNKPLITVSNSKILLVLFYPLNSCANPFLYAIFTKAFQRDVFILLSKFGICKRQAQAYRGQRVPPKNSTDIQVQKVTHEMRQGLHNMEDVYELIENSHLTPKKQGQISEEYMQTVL
Estrogen receptor beta (Homo sapiens), sequence (Q92731 whole entry, looked up): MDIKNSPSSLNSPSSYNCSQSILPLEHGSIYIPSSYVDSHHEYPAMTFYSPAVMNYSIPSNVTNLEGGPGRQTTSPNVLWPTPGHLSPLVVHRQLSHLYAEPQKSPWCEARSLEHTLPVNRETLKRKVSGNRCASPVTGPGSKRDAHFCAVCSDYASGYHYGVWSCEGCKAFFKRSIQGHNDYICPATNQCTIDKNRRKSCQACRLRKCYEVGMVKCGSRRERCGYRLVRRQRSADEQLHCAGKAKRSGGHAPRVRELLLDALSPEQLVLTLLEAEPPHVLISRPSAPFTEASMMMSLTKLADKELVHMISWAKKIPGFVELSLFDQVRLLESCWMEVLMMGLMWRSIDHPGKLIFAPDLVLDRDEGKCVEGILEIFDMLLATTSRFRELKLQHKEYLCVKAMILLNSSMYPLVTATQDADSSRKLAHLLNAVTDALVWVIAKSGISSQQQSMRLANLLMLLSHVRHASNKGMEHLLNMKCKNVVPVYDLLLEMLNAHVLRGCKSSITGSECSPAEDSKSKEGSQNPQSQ

On to `CCCCCCCCCCCCCC[P+](CCCC)(CCCC)CCCC`, for which the Potency in experiment [1] was 1.08 µM (active) and 1.72 µM (active); in experiment [2], 2.71 µM (active) and 4.33 µM (active); in [3] it was 68.2 µM (active) and 68.6 µM (active); in experiment [4], 30.5 µM (active) and 30.6 µM (active); in [6], 24.2 nM (active) and 61.1 nM (active); in experiment [7], 19.2 µM (active) and 15.4 µM (active). Besides, the Potency was 17.1 µM (active) and 27.3 µM (active) in experiment [8]; 19.2 µM (active) and 24.3 µM (active) in [10]; 54.2 µM (active) and 48.6 µM (active) in experiment [13]; 12.1 µM (active) and 17.2 µM (active) in experiment [14]. The Potency result in experiment [5], in [9], in experiment [11] and in [12] was “inactive” throughout.
As for `Cc1ccc(-c2cc(C(F)(F)F)nn2-c2ccc(S(N)(=O)=O)cc2)cc1`, the Potency in experiment [1] was 54.3 µM (active) and 68.6 µM (active); in experiment [17] it was 60.9 µM (active) and 61.1 µM (active) and inactive; in experiment [4], 54.3 µM (active) and 61.1 µM (active) and inactive; in [6], 21.6 µM (active) and 13.7 µM (active) and inactive; in [8] it was 60.9 µM (active) and 34.4 µM (active) and inactive; in experiment [10], 61.1 µM (active) and inactive. Moreover, the Potency entry in experiment [2], in experiment [15], in [16], in experiment [3], in experiment [5] and in [7] was “inactive” in each case. Moreover, the Potency result in experiment [9], in experiment [11], in experiment [12], in [13], in experiment [14] and in experiment [18] was “inactive” each time.
Consider `COC(=O)c1cccc(C(=O)OC)c1`, for which the Potency result in [1], in experiment [2], in [16], in experiment [3], in experiment [17] and in experiment [4] was “inactive” each time. In addition, the Potency entry in experiment [5], in experiment [6], in [7], in experiment [8], in experiment [9] and in experiment [10] was “inactive” throughout. Moreover, the Potency entry in experiment [11] and in experiment [18] was “inactive” each time. Further, the molecule was called inactive in experiment [19].
For `Oc1c(Cl)cc(Cl)c(Cl)c1Cc1c(O)c(Cl)cc(Cl)c1Cl`, the Potency in experiment [1] is 3.43 µM (active) and 6.11 µM (active) and 6.68 µM (active); in experiment [6] it was 1.93 µM (active) and 1.54 µM (active); in experiment [7], 8.61 µM (active) and 9.69 µM (active) and 9.44 µM (active); in [8], 60.9 µM (active) and 30.6 µM (active); in experiment [10] it was 48.4 µM (active) and 34.4 µM (active) and inactive; in [14], 13.3 µM (active). In addition, the Potency result in [15], in experiment [16], in [3], in [4], in experiment [5] and in experiment [9] was “inactive” each time. Further, the Potency entry in experiment [12] and in experiment [13] was “inactive” each time. Besides, the call in experiment [19] was inactive.
Take `O=C(O)Cn1cnnn1`: the Potency result in experiment [1], in [2], in experiment [16], in experiment [3], in experiment [17] and in [4] was “inactive” each time. For the same molecule, the Potency entry in experiment [5], in [6], in experiment [20], in experiment [8], in experiment [9] and in [10] was “inactive” in each case. The Potency result in experiment [11], in [12], in experiment [13], in experiment [14] and in experiment [18] was “inactive” each time. Besides, the molecule was classed as inactive in experiment [19].
Turning to `CC(=O)Nc1ccc(C(=O)CCl)cc1`, the Potency entry in experiment [1] is “inactive and 54.5 µM (active)”; in [6], “inactive and 30.6 µM (active)”. The Potency result in experiment [16], in [3], in experiment [4], in experiment [5], in [20] and in [8] was “inactive” throughout. Besides, the Potency result in [9], in experiment [10], in experiment [12], in experiment [13], in [14] and in experiment [18] was “inactive” in each case. The result in [19] was inactive.
